Results filed as inconclusive are left out. Active and inactive are the calls of the source. The call rests on the fitted dose curve; in most records, active means well fitted curve in the direction sought with a large enough effect; inconclusive means small, poorly fitted or top-dose-only effect, or another doubt; inactive means no such curve, though single readings can be large; an effect the other way counts as inactive or inconclusive. *1 amine or outer side, *2 acyl side, *3 side chain or, on linkers, in order; H or OH if unused. Where a SMILES comes first, the peptide text is derived from it. [ ]: non-standard residue; d: D form. X4 = CC(C)=CCc1cc(C(O)C(N[*:1])C(=O)[*:2])ccc1O
What was measured:
NIH3T3 = assay: qHTS assay to identify novel small-molecules to repurpose for Merkel cell carcinoma treatment (AID 1296009); conditions: MCC and control cell lines, CellTiter-Glo viability, 72 h; at 44.8 µM (top of the series) unless noted; further: nearly all actives have a fitted effect of over 60% in size
How it was run: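 Dose-response viability screen; 72 hr exposure at 37 degree celsius; CellTiter-Glo added, 10 min room temperature, luminescence read; RLUs scaled between no-cell and DMSO wells.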

C33A = assay: Primary qHTS to identify gynecologic anti-cancer compounds using libraries of approved drugs and bioactive compounds (AID 1345084); conditions: Gynecologic cancer cell panel viability, ATPlite luminescence, 48 h; series mostly up to 57.5 µM; further: on the % scale 0 is the no-effect control and ±100 the full control effect; nearly all actives have a fitted effect of over 55% in size
How it was run: (§1)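 Luminescence from the ATPlite ATP-monitoring reagent indicates viable cell number; lower signal means cytotoxicity. Cells received compound 16 h after seeding and were exposed for 48 h across five concentrations.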

CAOV3 = assay: as above; conditions: Gynecologic cancer cell panel viability, ATPlite luminescence, 48 h; series mostly up to 57.5 µM
How it was run: as §1

CASKI = assay: as above; conditions: Gynecologic cancer cell panel viability, ATPlite luminescence, 48 h; series mostly up to 57.5 µM
How it was run: as §1

Es-2 = assay: as above; conditions: Gynecologic cancer cell panel viability, ATPlite luminescence, 48 h; series mostly up to 57.5 µM
How it was run: as §1

HeLa = assay: as above; conditions: Gynecologic cancer cell panel viability, ATPlite luminescence, 48 h; series mostly up to 57.5 µM
How it was run: as §1

Hek293T = assay: as above; conditions: Gynecologic cancer cell panel viability, ATPlite luminescence, 48 h, control line for the selectivity index; series mostly up to 57.5 µM
How it was run: as §1

JEG-3 = assay: as above; conditions: Gynecologic cancer cell panel viability, ATPlite luminescence, 48 h; series mostly up to 57.5 µM
How it was run: as §1

OV90 = assay: as above; conditions: Gynecologic cancer cell panel viability, ATPlite luminescence, 48 h; series mostly up to 57.5 µM
How it was run: as §1

PA-1 = assay: as above; conditions: Gynecologic cancer cell panel viability, ATPlite luminescence, 48 h; series mostly up to 57.5 µM
How it was run: as §1

SKOV3 = assay: as above; conditions: Gynecologic cancer cell panel viability, ATPlite luminescence, 48 h; series mostly up to 57.5 µM
How it was run: as §1

Tov-21-G = assay: as above; conditions: Gynecologic cancer cell panel viability, ATPlite luminescence, 48 h; series mostly up to 57.5 µM
How it was run: as §1

Tov112D = assay: as above; conditions: Gynecologic cancer cell panel viability, ATPlite luminescence, 48 h; series mostly up to 57.5 µM
How it was run: as §1

OC[C@H]1O[C@@H](Oc2cc(O)c3c(c2)O[C@@H](c2ccc(O)cc2)[C@H](O)C3)[C@H](O)[C@@H](O)[C@@H]1O
inactive: outcome (NIH3T3) inactive [at 17.4 µM] | Potency (C33A) | Potency (CAOV3) | Potency (CASKI) | Potency (Es-2) | Potency (HeLa) | Potency (Hek293T) | Potency (JEG-3) | Potency (OV90) | Potency (PA-1) | Potency (SKOV3) | Potency (Tov-21-G) | Potency (Tov112D)

c1cc(OCCCN2CCCCC2)ccc1CN1CCCCC1
inactive: outcome (NIH3T3) | Potency (C33A) | Potency (CAOV3) | Potency (CASKI) | Potency (Es-2) | Potency (HeLa) | Potency (Hek293T) | Potency (JEG-3) | Potency (OV90) | Potency (PA-1) | Potency (SKOV3) | Potency (Tov-21-G) | Potency (Tov112D)

Cn1nnc(-c2ccc(-c3ccc(N4C[C@H](CO)OC4=O)cc3F)cn2)n1
inactive: outcome (NIH3T3) | Potency (C33A) | Potency (CAOV3) | Potency (CASKI) | Potency (Es-2) | Potency (HeLa) | Potency (Hek293T) | Potency (JEG-3) | Potency (OV90) | Potency (PA-1) | Potency (SKOV3) | Potency (Tov-21-G) | Potency (Tov112D)

CC(O)/C=C/C1(O)C(C)C(O[C@@H]2O[C@H](CO)[C@@H](O)[C@H](O)[C@H]2O)C(O)CC1(C)C (stereo partly specified)
inactive: outcome (NIH3T3) inactive [at 17.4 µM] | Potency (C33A) | Potency (CAOV3) | Potency (CASKI) | Potency (Es-2) | Potency (HeLa) | Potency (Hek293T) | Potency (JEG-3) | Potency (OV90) | Potency (PA-1) | Potency (SKOV3) | Potency (Tov-21-G) | Potency (Tov112D)

CC(C)=CCc1cc(C(O)C2NC(=O)CNC(=O)C(Cc3c[nH]c4ccccc34)NC(=O)C3CCCN3C(=O)CNC(=O)C(C(C)C)NC(=O)CNC2=O)ccc1O (stereo unspecified) (cyclo(G[X4]GVGPW); configuration not given here)
inactive: outcome (NIH3T3) inactive [at 9.27 µM] | activity change, negative = cytotoxicity (C33A) 7.59% [at 11.6 µM] | activity change, negative = cytotoxicity (CAOV3) -21.2% [at 11.6 µM] | activity change, negative = cytotoxicity (CASKI) -0.505% [at 11.6 µM] | activity change, negative = cytotoxicity (Es-2) 0.641% [at 11.6 µM] | activity change, negative = cytotoxicity (HeLa) 5.32% [at 11.6 µM] | activity change, negative = cytotoxicity (Hek293T) -0.92% [at 11.6 µM] | activity change, negative = cytotoxicity (JEG-3) 7.66% [at 11.6 µM] | activity change, negative = cytotoxicity (OV90) 5.8% [at 11.6 µM] | activity change, negative = cytotoxicity (PA-1) -1.16% [at 11.6 µM] | activity change, negative = cytotoxicity (SKOV3) 0% [at 11.6 µM] | activity change, negative = cytotoxicity (Tov-21-G) -4.16% [at 11.6 µM] | activity change, negative = cytotoxicity (Tov112D) -6.73% [at 11.6 µM]

Cc1c2cc(c(C(=O)O)c1C)OC1OC(C(O)C(O)C1O)C(O)C(O)C1OC(O2)C(O)C(O)C1O (stereo unspecified)
inactive: outcome (NIH3T3) inactive [at 17.4 µM] | Potency (C33A) | Potency (CAOV3) | Potency (CASKI) | Potency (Es-2) | Potency (HeLa) | Potency (Hek293T) | Potency (JEG-3) | Potency (OV90) | Potency (PA-1) | Potency (SKOV3) | Potency (Tov-21-G) | Potency (Tov112D)

CC1CCC2(OC1)OC1CC3C4CCC5C[C@@H](O[C@@H]6O[C@H](CO[C@@H]7OC[C@@H](O)[C@H](O)[C@H]7O)[C@H](O)[C@H](O)[C@H]6O)CC[C@]5(C)C4CC[C@]3(C)C1C2C (stereo partly specified)
inactive: outcome (NIH3T3) inactive [at 17.4 µM] | Potency (C33A) | Potency (CAOV3) | Potency (CASKI) | Potency (Es-2) | Potency (HeLa) | Potency (Hek293T) | Potency (JEG-3) | Potency (OV90) | Potency (PA-1) | Potency (SKOV3) | Potency (Tov-21-G) | Potency (Tov112D)

CC(NC(=O)C(O)C(C)C)C(=O)NC1C(=O)N(C)CCc2ccccc21 (stereo unspecified)
inactive: outcome (NIH3T3) | Potency (C33A) | Potency (CAOV3) | Potency (CASKI) | Potency (Es-2) | Potency (HeLa) | Potency (Hek293T) | Potency (JEG-3) | Potency (OV90) | Potency (PA-1) | Potency (SKOV3) | Potency (Tov-21-G) | Potency (Tov112D)

CC1OC(OC2C(C)OC(OC3C(O)C(CO)OC(O[C@H]4CC[C@@]5(C)C(CC[C@]6(C)C5CC=C5C7[C@@H](C)[C@H](C)CC[C@]7(C(=O)O)CC[C@]56C(=O)O)C4(C)C)C3O)C(O)C2O)C(O)C(O)C1O (stereo partly specified)
inactive: outcome (NIH3T3) inactive [at 9.27 µM] | activity change, negative = cytotoxicity (C33A) -5.63% [at 11.6 µM] | activity change, negative = cytotoxicity (CAOV3) 10.5% [at 11.6 µM] | activity change, negative = cytotoxicity (CASKI) 1.59% [at 11.6 µM] | activity change, negative = cytotoxicity (Es-2) 1.92% [at 11.6 µM] | activity change, negative = cytotoxicity (HeLa) 9.15% [at 11.6 µM] | activity change, negative = cytotoxicity (Hek293T) -7.85% [at 11.6 µM] | activity change, negative = cytotoxicity (JEG-3) -5.03% [at 11.6 µM] | activity change, negative = cytotoxicity (OV90) 0.765% [at 11.6 µM] | activity change, negative = cytotoxicity (PA-1) -0.273% [at 11.6 µM] | activity change, negative = cytotoxicity (SKOV3) -6.75% [at 11.6 µM] | activity change, negative = cytotoxicity (Tov-21-G) -0.483% [at 11.6 µM] | activity change, negative = cytotoxicity (Tov112D) 2.5% [at 11.6 µM]

COc1cc2c3c(cc4ccccc4c3c1O)NC2=O
inactive: outcome (NIH3T3) | Potency (C33A) | Potency (CAOV3) | Potency (CASKI) | Potency (Es-2) | Potency (HeLa) | Potency (Hek293T) | Potency (JEG-3) | Potency (OV90) | Potency (PA-1) | Potency (SKOV3) | Potency (Tov-21-G) | Potency (Tov112D)

C=C(C(=O)OC)C1C(O)CC2(C)C(=O)CCC(O)(CO)C2C1O (stereo unspecified)
inactive: outcome (NIH3T3) | Potency (C33A) | Potency (CAOV3) | Potency (CASKI) | Potency (Es-2) | Potency (HeLa) | Potency (Hek293T) | Potency (JEG-3) | Potency (OV90) | Potency (PA-1) | Potency (SKOV3) | Potency (Tov-21-G) | Potency (Tov112D)

C=C(C(=O)O)C1CCC2(C)CCCC(C)(O)C2C1 (stereo unspecified)
inactive: outcome (NIH3T3) | Potency (C33A) | Potency (CAOV3) | Potency (CASKI) | Potency (Es-2) | Potency (HeLa) | Potency (Hek293T) | Potency (JEG-3) | Potency (OV90) | Potency (PA-1) | Potency (SKOV3) | Potency (Tov-21-G) | Potency (Tov112D)
